Each structure is given as a SMILES string. ± gives the uncertainty stated by the source.

This experiment relates to THP-1. The experiment can be described thus: CD54 surface expression induction over DMSO control (% over DMSO); higher = stronger dendritic cell activation. Conditions: exposure time: 24 h. As to the method: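 hCLAT-like CD54 and CD86 surface expression on THP1 cells after 24 h exposure at a single concentration (highest non-cytotoxic concentration, or 100-200 µM if not cytotoxic). Flow cytometry (iQue) was run on 5,000 live cells.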
Turning to `CC/C=C\C/C=C\C/C=C\CCCCCCCC(=O)OCC` [Ethyl linolenate] (10 µM), the “CD54 surface expression induction” value was -3.84 ± 2.1.

In the case of `O=c1n(CC2CO2)c(=O)n(CC2CO2)c(=O)n1CC1CO1` (stereo not drawn) [Triglycidyl isocyanurate] (10 µM), the “CD54 surface expression induction” value came out at 4 ± 1.7.

Regarding `O=C(O)c1cc(O)c2ccccc2c1O` [1,4-dihydroxy-2-naphthoic acid*] (10 µM), the “CD54 surface expression induction” value came out at 374 ± 47.

For the molecule `O=C(Nc1ncc([N+](=O)[O-])s1)c1cccs1` [Tenonitrozole] (10 µM), the “CD54 surface expression induction” value was -7 ± 4.7.

`S=C(NC1CCCCC1)NC1CCCCC1` [N,N'-Dicyclohexylthiourea] (10 µM): the “CD54 surface expression induction” value is -7.65 ± 5.2.

With `Cc1ccc(N)cc1O` [5-Amino-2-methylphenol] (200 µM), the “CD54 surface expression induction” value came out at 34.1 ± 7.2.

Take `Cc1c(C)n(CCN(C)C)c2ccc(C(=O)OCCN(C)C)cc12` [Amindocate] (100 µM): the “CD54 surface expression induction” value is -6.56 ± 2.9.

With `CCN(CC)CCSC(=O)C(c1ccccc1)c1ccccc1` [Thiphenamil] (200 µM), the “CD54 surface expression induction” value was determined as 99.2 ± 12.

On to `CCCCCCC(C)O` (stereo not drawn) [2-Octanol] (200 µM), for which the “CD54 surface expression induction” value is -1.7 ± 0.35.

On to `c1ccc(-c2ccccn2)nc1` [2,2'-Dipyridyl] (200 µM), for which the “CD54 surface expression induction” value was -9.09 ± 20.

Turning to `CC(C)CCCCCCCOC(=O)c1ccc(C(=O)OCCCCCCCC(C)C)c(C(=O)OCCCCCCCC(C)C)c1` [Triisodecyl trimellitate] (163 µM), the “CD54 surface expression induction” value was determined as 10.7 ± 46.

Regarding `COc1cc(C(C)(C)C)c(O)c(C(C)(C)C)c1` [2,6-Di-tert-butyl-4-methoxyphenol] (200 µM), the “CD54 surface expression induction” value was found to be 14.5 ± 0.32.

For `COc1cccc2c1C(=O)c1c(O)c3c(c(O)c1C2=O)C[C@@](O)(C(=O)CO)C[C@@H]3O[C@H]1C[C@H](N)[C@H](O[C@@H]2CCCCO2)[C@H](C)O1` [Pirarubicin*] (10 µM), the “CD54 surface expression induction” value is 263 ± 46.

The values are drawn from the supplement of paper PMC10933113.
